Here are results for three compounds from PubChem BioAssay (EPA / NIEHS).

Activity calls are given as the source filed them. Rule for the calls: active = hit-call score of the fitted dose curve at least 0.9, where 1 is the maximum; inactive = score below 0.9.

The nature of assay [1]: CEETOX_H295R_ESTRADIOL: CeeTox H295R High-throughput Steroidogenesis Assay for Estradiol (AID 2283440).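 Note: estradiol secreted into medium quantified by LC-MS/MS after dansyl derivatisation.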 The conditions noted are these: actives raise or lower the signal. A digest of the protocol:
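H295R, 48 h forskolin (10 uM) prestim → 48 h compound, 0.1% DMSO final. Estradiol in medium: MTBE extraction, dansyl chloride derivatization, LC-MS/MS. Fit bidirectional vs DMSO baseline; MTT viability in same wells.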

A short description of assay [2]: CEETOX_H295R_PROG: CeeTox H295R High-throughput Steroidogenesis Assay for Progesterone (PROG) (AID 2283442). The conditions noted are these: actives raise or lower the signal. A digest of the protocol: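 Progesterone read-out: HPLC-MS/MS on MTBE extracts of conditioned medium after 48 h chemical exposure of forskolin-primed (10 uM, 48 h) H295R cells. Gain or loss of signal was fitted relative to DMSO baseline.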

Read-out in assay [3]: Tumor necrosis factor receptor superfamily member 6 (Homo sapiens) (UniProt P25445)
Description: LTEA_HepaRG_FAS: Life Technologies and Expression Analysis (LTEA) Assay for Fas cell surface death receptor (FAS) using HepaRG (AID 2283447). To be noted: mRNA level, 48 h; actives raise or lower the signal. Summed up: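 FAS transcript level was measured by TaqMan qRT-PCR against three housekeeping genes after 48 h chemical exposure. Cells were HepaRG, 0.5% DMSO vehicle, with a top concentration of 100 uM and half-log dilutions over eight points, in duplicate.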

Read-out in assay [4]: Fatty acid synthase (Homo sapiens) (UniProt P49327)
Description: LTEA_HepaRG_FASN: Life Technologies and Expression Analysis (LTEA) Assay for Fatty Acid Synthase (FASN) using HepaRG (AID 2283448).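 For AC50: differentiated human HepaRG liver cells in serum-free induction medium.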 The conditions noted are these: mRNA level, 48 h; actives raise or lower the signal. Summed up:
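HepaRG, 48 h exposure, 8-pt half-log series top 100 uM, 0.5% DMSO vehicle, duplicates. Readout: FASN transcript by Fluidigm qRT-PCR; housekeeping-normalized; bidirectional curve fit vs DMSO baseline.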

Read-out in assay [5]: Cyclin Dependent Kinase Inhibitor 1A (CDKN1A), CDKN1A (gene 1026)
The assay can be described thus: LTEA_HepaRG_CDKN1A: Life Technologies and Expression Analysis (LTEA) Assay for Cyclin Dependent Kinase Inhibitor 1A (CDKN1A) using HepaRG (AID 2283450). To be noted: mRNA level, 48 h; actives raise or lower the signal. A digest of the protocol: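 HepaRG, 48 h dosing, 8-pt half-log series from 100 uM top, 0.5% DMSO vehicle, duplicates. Readout: TaqMan qRT-PCR of CDKN1A transcript, housekeeping-normalized (ACTB, GAPDH, POLR2A). Up/down curve fit relative to DMSO.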

Read-out in assay [6]: Cyclin D1 (CCND1), CCND1 (gene 595)
The assay can be described thus: LTEA_HepaRG_CCND1: Life Technologies and Expression Analysis (LTEA) Assay for Cyclin D1 (CCND1) using HepaRG (AID 2283451).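 For AC50: differentiated human HepaRG liver cells in serum-free induction medium.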 The conditions noted are these: mRNA level, 48 h; actives raise or lower the signal. A digest of the protocol: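 qRT-PCR (Fluidigm 96.96 array) read-out of transcript level, housekeeping-normalized (ACTB/GAPDH/POLR2A). HepaRG cells, 48 h chemical exposure, 8-point half-log series from 100 uM, 0.5% DMSO vehicle; gain or loss relative to DMSO baseline.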

Read-out in assay [7]: catalase (CAT), CAT (gene 847)
The assay can be described thus: LTEA_HepaRG_CAT: Life Technologies and Expression Analysis (LTEA) Assay for catalase (CAT) using HepaRG (AID 2283452). To be noted: mRNA level, 48 h; actives raise or lower the signal. Summed up: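 Expression of CAT was quantified by TaqMan qRT-PCR with ACTB/GAPDH/POLR2A normalization after 48 h chemical exposure of HepaRG. Eight-point half-log series, top 100 uM, in 0.5% DMSO; gain or loss fitted against vehicle.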

Read-out in assay [8]: flavin-containing dimethylaniline monooxygenases 3 (FMO3), FMO3 (gene 2328)
Description: LTEA_HepaRG_FMO3: Life Technologies and Expression Analysis (LTEA) Assay for flavin-containing dimethylaniline monooxygenases 3 (FMO3) using HepaRG (AID 2283453).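 For AC50: differentiated human HepaRG liver cells in serum-free induction medium.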 To be noted: mRNA level, 48 h; actives raise or lower the signal. Summed up:
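Eight-point concentration-response in serum-free HepaRG cultures (top 100 uM, 0.5% DMSO, 48 h). Read-out: FMO3 mRNA level normalized to three endogenous control genes, fitted bidirectionally versus vehicle.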

Read-out in assay [9]: Cytochrome P450 (CYP1A1), CYP1A1 (gene 1543)
Description: LTEA_HepaRG_CYP1A1: Life Technologies and Expression Analysis (LTEA) Assay for Cytochrome P450 (CYP1A1) using HepaRG (AID 2283454). To be noted: mRNA level, 48 h; actives raise or lower the signal. A digest of the protocol:
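qRT-PCR read-out: CYP1A1 transcript normalized to three housekeeping genes, fitted bidirectionally against 0.5% DMSO vehicle baseline. Human HepaRG cells, 48 h chemical exposure, 8-point half-log series topping at 100 uM.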

Read-out in assay [10]: CFLAR gene, CFLAR (gene 8837)
Description: LTEA_HepaRG_CFLAR: Life Technologies and Expression Analysis (LTEA) Assay for CFLAR gene using HepaRG (AID 2283455). To be noted: mRNA level, 48 h; actives raise or lower the signal. Summed up: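 Transcript level by qRT-PCR (normalized to ACTB, GAPDH and POLR2A) after 48 h chemical exposure of HepaRG cells, top concentration 100 uM with half-log steps, 0.5% DMSO vehicle, duplicates; fitted bidirectionally against DMSO baseline.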

Read-out in assay [11]: Forkhead box O1 (FOXO1), FOXO1 (gene 2308)
The assay can be described thus: LTEA_HepaRG_FOXO1: Life Technologies and Expression Analysis (LTEA) Assay for Forkhead box O1 (FOXO1) using HepaRG (AID 2283456). The conditions noted are these: mRNA level, 48 h; actives raise or lower the signal. A digest of the protocol: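 FOXO1 transcript quantified by qRT-PCR after 48 h chemical exposure (top 100 uM, half-log steps, 0.5% DMSO) of HepaRG cells, housekeeping-normalized (ACTB/GAPDH/POLR2A). Changes fitted in both directions relative to vehicle.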

Read-out in assay [12]: growth arrest and DNA damage 45 (GADD45A), GADD45A (gene 1647)
Description: LTEA_HepaRG_GADD45A: Life Technologies and Expression Analysis (LTEA) Assay for growth arrest and DNA damage 45 (GADD45A) using HepaRG (AID 2283458). The conditions noted are these: mRNA level, 48 h; actives raise or lower the signal. A digest of the protocol: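 HepaRG, 48 h exposure, 8 conc. (top 100 uM, half-log steps), 0.5% DMSO vehicle, duplicates. Read-out: qRT-PCR mRNA level, housekeeping-normalized (ACTB/GAPDH/POLR2A). Curves fit bidirectionally vs DMSO baseline.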

Read-out in assay [13]: Forkhead box O3 (FOXO3), FOXO3 (gene 2309)
The assay can be described thus: LTEA_HepaRG_FOXO3: Life Technologies and Expression Analysis (LTEA) Assay for Forkhead box O3 (FOXO3) using HepaRG (AID 2283459). To be noted: mRNA level, 48 h; actives raise or lower the signal. Summed up:
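FOXO3 transcript measured by qRT-PCR (normalized to ACTB, GAPDH, POLR2A) after 48 h exposure of HepaRG cells in serum-free induction medium. Duplicates, eight half-log concentrations up to 100 uM, 0.5% DMSO; gain or loss fitted against DMSO.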

Read-out in assay [14]: ABC Transporter (ABCC3), ABCC3 (gene 8714)
The assay can be described thus: LTEA_HepaRG_ABCC3: Life Technologies and Expression Analysis (LTEA) Assay for ABC Transporter (ABCC3) using HepaRG (AID 2283462). To be noted: mRNA level, 48 h; actives raise or lower the signal. Summed up: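 qRT-PCR read-out of ABCC3 transcript, normalized to three housekeeping genes (ACTB, GAPDH, POLR2A), after 48 h chemical exposure of human HepaRG cells. Eight half-log concentrations, highest 100 uM, in 0.5% DMSO; gain or loss fitted relative to DMSO baseline.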

Read-out in assay [15]: ABC Transporter (ABCB11), ABCB11 (gene 8647)
The assay can be described thus: LTEA_HepaRG_ABCB11: Life Technologies and Expression Analysis (LTEA) Assay for ABC Transporter (ABCB11) using HepaRG (AID 2283463). The conditions noted are these: mRNA level, 48 h; actives raise or lower the signal. Summed up: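 ABCB11 transcript levels quantified by TaqMan qRT-PCR against three housekeeping genes after 48 h chemical exposure of HepaRG cultures. Concentrations up to 100 uM in half-log steps, 0.5% DMSO vehicle; both induction and suppression scored.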

Read-out in assay [16]: ABC Transporter (ABCC2), ABCC2 (gene 1244)
The assay can be described thus: LTEA_HepaRG_ABCC2: Life Technologies and Expression Analysis (LTEA) Assay for ABC Transporter (ABCC2) using HepaRG (AID 2283464). The conditions noted are these: mRNA level, 48 h; actives raise or lower the signal. Summed up:
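qRT-PCR (TaqMan, Fluidigm array) read-out of ABCC2 mRNA, normalized to three housekeeping genes. Differentiated HepaRG cells were treated 48 h in serum-free induction medium with 8-point half-log series from 100 uM in 0.5% DMSO; curves fitted bidirectionally relative to DMSO.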

Read-out in assay [17]: Cyclin D2 (CCND2), CCND2 (gene 894)
The assay can be described thus: LTEA_HepaRG_CCND2: Life Technologies and Expression Analysis (LTEA) Assay for Cyclin D2 (CCND2) using HepaRG (AID 2283449). To be noted: mRNA level, 48 h; actives raise or lower the signal. Summed up:
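CCND2 transcript levels, quantified by qRT-PCR and normalised to three housekeeping genes, were fitted bidirectionally against 0.5% DMSO. HepaRG cultures were dosed 48 h in duplicate with an 8-point half-log series up to 100 uM.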

Assay [18] can be described thus: CEETOX_H295R_TESTO: CeeTox H295R High-throughput Steroidogenesis Assay for Testosterone (TESTO) (AID 2283457). To be noted: actives raise or lower the signal. Summed up:
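Readout: testosterone quantified by HPLC-MS/MS (C18, ESI positive) after MTBE liquid-liquid extraction of culture medium. Cells were H295R, 48 h chemical exposure per OECD 456 with modifications. Gain or loss of signal fitted relative to DMSO.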

Read-out in assay [19]: ABC Transporter (ABCB1), ABCB1 (gene 5243)
Description: LTEA_HepaRG_ABCB1: Life Technologies and Expression Analysis (LTEA) Assay for ABC Transporter (ABCB1) using HepaRG (AID 2283460). The conditions noted are these: mRNA level, 48 h; actives raise or lower the signal. Summed up: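 ABCB1 transcript level measured by TaqMan qRT-PCR against three housekeeping genes after 48 h chemical exposure of differentiated HepaRG cells. Top concentration 100 uM, half-log steps, eight points, 0.5% DMSO vehicle; bidirectional fit relative to DMSO.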

Read-out in assay [20]: growth arrest and DNA damage 45 (GADD45B), GADD45B (gene 4616)
The assay can be described thus: LTEA_HepaRG_GADD45B: Life Technologies and Expression Analysis (LTEA) Assay for growth arrest and DNA damage 45 (GADD45B) using HepaRG (AID 2283461). To be noted: mRNA level, 48 h; actives raise or lower the signal. A digest of the protocol:
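qRT-PCR read-out (Fluidigm TaqMan, housekeeping-normalized) of mRNA change in human HepaRG cells after 48 h chemical exposure; 8-point curve, top 100 uM, half-log steps, 0.5% DMSO vehicle; gain or loss fitted relative to DMSO baseline.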

Fatty acid synthase (Homo sapiens), sequence (P49327 whole entry, looked up): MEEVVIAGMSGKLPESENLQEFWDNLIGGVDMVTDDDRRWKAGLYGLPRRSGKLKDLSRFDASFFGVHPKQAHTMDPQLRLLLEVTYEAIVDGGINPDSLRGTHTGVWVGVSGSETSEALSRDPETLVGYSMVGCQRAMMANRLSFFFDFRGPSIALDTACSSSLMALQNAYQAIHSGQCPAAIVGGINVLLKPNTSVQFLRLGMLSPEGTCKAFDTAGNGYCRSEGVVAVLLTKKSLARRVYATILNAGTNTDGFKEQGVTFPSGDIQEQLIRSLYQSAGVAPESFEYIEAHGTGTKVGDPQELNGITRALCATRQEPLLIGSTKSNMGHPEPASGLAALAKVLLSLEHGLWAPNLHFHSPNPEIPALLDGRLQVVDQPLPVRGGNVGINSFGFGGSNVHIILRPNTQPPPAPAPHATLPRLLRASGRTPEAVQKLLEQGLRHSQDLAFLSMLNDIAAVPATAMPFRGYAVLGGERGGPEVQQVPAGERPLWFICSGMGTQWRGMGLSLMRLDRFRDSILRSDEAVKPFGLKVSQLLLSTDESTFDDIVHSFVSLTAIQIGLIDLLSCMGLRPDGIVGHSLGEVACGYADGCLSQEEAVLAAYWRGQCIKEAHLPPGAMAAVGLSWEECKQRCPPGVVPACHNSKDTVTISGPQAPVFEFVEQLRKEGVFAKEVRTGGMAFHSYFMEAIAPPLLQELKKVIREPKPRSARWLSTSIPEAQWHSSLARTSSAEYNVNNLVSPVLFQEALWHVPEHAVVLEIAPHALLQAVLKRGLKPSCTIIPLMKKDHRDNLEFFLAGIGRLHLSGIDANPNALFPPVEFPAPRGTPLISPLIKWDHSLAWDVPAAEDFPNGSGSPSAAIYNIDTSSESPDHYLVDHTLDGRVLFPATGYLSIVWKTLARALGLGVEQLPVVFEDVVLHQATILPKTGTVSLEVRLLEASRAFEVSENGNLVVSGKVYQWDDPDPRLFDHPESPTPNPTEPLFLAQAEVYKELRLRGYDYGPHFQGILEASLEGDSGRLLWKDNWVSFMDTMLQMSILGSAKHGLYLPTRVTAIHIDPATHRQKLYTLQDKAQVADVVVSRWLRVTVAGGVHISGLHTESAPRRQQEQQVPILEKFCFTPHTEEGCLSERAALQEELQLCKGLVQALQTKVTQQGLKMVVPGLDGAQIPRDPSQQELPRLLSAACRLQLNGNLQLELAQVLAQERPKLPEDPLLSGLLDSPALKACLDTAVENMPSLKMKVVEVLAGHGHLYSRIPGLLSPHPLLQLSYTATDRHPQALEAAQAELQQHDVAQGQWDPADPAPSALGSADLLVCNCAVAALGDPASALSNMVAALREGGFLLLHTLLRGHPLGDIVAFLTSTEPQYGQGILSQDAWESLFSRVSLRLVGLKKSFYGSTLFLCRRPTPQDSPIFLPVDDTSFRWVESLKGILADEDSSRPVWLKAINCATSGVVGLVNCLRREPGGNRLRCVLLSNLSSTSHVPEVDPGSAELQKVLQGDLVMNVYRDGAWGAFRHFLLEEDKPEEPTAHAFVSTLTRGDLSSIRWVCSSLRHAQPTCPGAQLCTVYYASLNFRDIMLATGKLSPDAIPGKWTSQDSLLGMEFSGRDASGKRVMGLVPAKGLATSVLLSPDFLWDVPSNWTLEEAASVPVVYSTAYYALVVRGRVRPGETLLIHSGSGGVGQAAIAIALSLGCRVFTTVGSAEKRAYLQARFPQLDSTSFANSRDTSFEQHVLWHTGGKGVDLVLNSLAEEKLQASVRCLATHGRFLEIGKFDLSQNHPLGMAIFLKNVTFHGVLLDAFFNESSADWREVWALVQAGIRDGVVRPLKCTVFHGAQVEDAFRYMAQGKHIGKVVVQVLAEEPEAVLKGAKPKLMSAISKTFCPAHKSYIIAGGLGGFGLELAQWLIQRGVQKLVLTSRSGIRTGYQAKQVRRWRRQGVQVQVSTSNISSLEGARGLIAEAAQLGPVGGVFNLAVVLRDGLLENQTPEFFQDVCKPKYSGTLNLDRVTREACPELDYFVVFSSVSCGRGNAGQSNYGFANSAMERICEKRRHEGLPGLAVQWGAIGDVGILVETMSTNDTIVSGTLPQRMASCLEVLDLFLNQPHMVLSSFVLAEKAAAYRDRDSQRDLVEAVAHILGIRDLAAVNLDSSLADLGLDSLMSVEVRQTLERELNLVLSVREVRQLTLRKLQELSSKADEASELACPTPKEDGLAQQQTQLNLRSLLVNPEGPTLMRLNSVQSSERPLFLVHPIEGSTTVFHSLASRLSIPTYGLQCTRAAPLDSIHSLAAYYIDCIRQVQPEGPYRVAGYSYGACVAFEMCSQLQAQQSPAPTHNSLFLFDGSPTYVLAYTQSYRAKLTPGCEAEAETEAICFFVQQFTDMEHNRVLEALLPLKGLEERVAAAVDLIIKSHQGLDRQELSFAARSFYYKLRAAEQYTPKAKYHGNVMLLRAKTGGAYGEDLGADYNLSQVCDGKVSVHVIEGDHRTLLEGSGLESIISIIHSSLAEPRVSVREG

In general, AC50 refers to the concentration giving half of the maximal activity seen. As for `CCOC(=O)C(Cl)Cc1cc(-n2nc(C)n(C(F)F)c2=O)c(F)cc1Cl` (stereo not drawn), the result in [1], in assay [2], in assay [3], in [4], in [5] and in assay [6] was inactive. The result in [7], in assay [8], in [10], in assay [11], in assay [12] and in assay [13] was inactive. The result in [14], in assay [15] and in [16] was inactive. Besides, the AC50 in assay [9] was 61.9 µM (active).

In the case of `CCCCNC(=O)n1c(NC(=O)OC)nc2ccccc21`, the call in assay [1], in [2], in assay [3], in assay [4], in [17] and in assay [5] was inactive. Besides, the result in [6], in [7], in assay [8], in assay [10], in assay [11] and in [18] was inactive. The call in assay [12], in assay [13], in assay [14], in assay [15] and in assay [16] was inactive. Further, the AC50 in [9] was 26.1 µM (active).

Turning to `CC1COC(Cn2cncn2)(c2ccc(Oc3ccc(Cl)cc3)cc2Cl)O1` (stereo not drawn), the call in assay [1], in [2], in [17], in assay [10] and in assay [14] was inactive. Further, the AC50 in [3] is 17.9 µM (active); in assay [4] it was 29.7 µM (active); in assay [5], 12.7 µM (active); in [6], 83.9 µM (active); in assay [7], 17.4 µM (active); in [8], 22.2 µM (active). Moreover, the AC50 is 12.2 µM (active) in assay [9]; 30 µM (active) in assay [11]; 12 µM (active) in assay [12]; 79.2 µM (active) in assay [13]; 81.4 µM (active) in assay [19]; 9.92 µM (active) in assay [20]. Further, the AC50 in [15] is 11.2 µM (active); in [16], 34.4 µM (active).
